Experimental findings from PubChem BioAssay (NCI) are described below.

Compounds without any hit were thinned out: in the full panel of roughly 83,000, 20% have a hit.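 Values shown are percent growth following 48 h exposure of cells in 96-well plates to a single concentration of compound; below 10 was considered active.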 Values without a mark were called inactive. Active and inactive are the calls of the source. *1 amine or outer side, *2 acyl side, *3 side chain or, on linkers, in order; H or OH if unused. Where a SMILES comes first, the peptide text is derived from it. [ ]: non-standard residue; d: D form. The star is where a group is joined. X5 = CCC(=O)CC1CC(C)CC(C(=O)[*:2])N1[*:1]; X4 = CCCCCCCCC(C)C(=O)*; Aib = CC(C)(N)C(=O)O; X6 = CC(CN(C)CCO)N*

What all share (experiment): NCI-60 one-dose screen, 48 h (100 = growth as untreated, 0 = no growth, -100 = all killed)
Test [1] deals with HCT-15 colon. Conditions: 10 µM unless noted.
Test [2] has as its system HT29 colon. The conditions noted are these: 10 µM unless noted.
For test [3], the system named is SNB-75 CNS. The conditions noted are these: 10 µM unless noted.
Test [4] deals with SNB-19 CNS. The conditions noted are these: 10 µM unless noted.
The test system of test [5] is PC-3 prostate. The conditions noted are these: 10 µM unless noted.
In test [6] the test system is SK-MEL-5 melanoma. Conditions: 10 µM unless noted.
Test [7] relates to UACC-62 melanoma. Conditions: 10 µM unless noted.
Test [8] relates to LOX IMVI melanoma. Conditions: 10 µM.
For test [9], the system named is SK-MEL-28 melanoma. The conditions noted are these: 10 µM unless noted.
Test [10] concerns SK-MEL-2 melanoma. The conditions noted are these: 10 µM unless noted.
The test system of test [11] is SN12C renal. The conditions noted are these: 10 µM unless noted.
Test [12] deals with UO-31 renal. The conditions noted are these: 10 µM unless noted.
The subject of test [13] is TK-10 renal. The conditions noted are these: 10 µM unless noted.
Test [14] relates to ACHN renal. The conditions noted are these: 10 µM unless noted.
Test [15] relates to CAKI-1 renal. Conditions: 10 µM unless noted.
The test system of test [16] is A498 renal. The conditions noted are these: 10 µM unless noted.
Test [17] concerns CCRF-CEM leukemia. The conditions noted are these: 10 µM unless noted.
The test system of test [18] is MOLT-4 leukemia. Conditions: 10 µM unless noted.
In test [19] the test system is U251 CNS. Conditions: 10 µM unless noted.
The subject of test [20] is EKVX NSCLC. Conditions: 10 µM unless noted.

Regarding `O=C/C=C/c1ccc([N+](=O)[O-])cc1`, the growth in test [1] is 105%; in [2] it was 97.6%; in test [3], 98.9%; in test [4] it was 95.3%; in [5], 98.7%; in [6] it was 102%. In addition, the growth in [7] is 98.2%; in test [8] it was 83.8%; in test [9], 113%; in test [10], 103%; in [11] it was 102%; in [12], 84.2%. Further, the growth in [13] was 99.9%; in [14], 112%; in test [15] it was 100%; in [16], 78.6%; in [17] it was 87.6%; in [18], 82.1%.
With `O=C1/C(=C\c2ccc([N+](=O)[O-])cc2)CS(=O)(=O)C/C1=C/c1ccc([N+](=O)[O-])cc1`, the growth in test [1] is -86.7% (active); in [2], -57.7% (active); in test [3], -89.6% (active); in test [4], -96.3% (active); in [19] it was -86.6% (active); in test [5] it was -81.6% (active). Moreover, the growth is -90.7% (active) in test [7]; -82.8% (active) in [8]; -35.9% (active) in test [10]; -41.1% (active) in test [11]; -95.4% (active) in test [12]; -99% (active) in [13]. Further, the growth in test [14] is -98.8% (active); in [15], -92.3% (active); in test [17] it was -31.6% (active); in test [18], -34.7% (active).
For the compound `CCCCCCCCC(C)C(=O)N1CCCC1C(=O)N1C(CC(=O)CC)CC(C)CC1C(=O)NC(C)C(=O)NC(C)(C)C(=O)NC(C)(C)C(=O)NC(C(=O)NC(C)C(=O)NC(C)(C)C(=O)NC(C)(C)C(=O)NC(C)CN(C)CCO)C(C)CC` (centres undefined) (X4-P[X5]A[Aib][Aib]IA[Aib][Aib]-X6; configuration not given here), the growth in test [1] is -70.8% (active); in [2], -84.2% (active); in [3], -23.8% (active); in test [4] it was 1.03% (active); in [19], -67.3% (active); in test [5], -7.35% (active). The growth was -85.3% (active) in test [6]; -66.1% (active) in test [7]; -34% (active) in [10]; -25.3% (active) in test [20]; -78.5% (active) in test [11]; -48.1% (active) in [12]. Moreover, the growth is -50.5% (active) in test [13]; -54.5% (active) in [14]; 7.86% (active) in test [15]; -33.3% (active) in test [17]; -40.9% (active) in test [18].
As for `CN(C)c1ccc(/C=C/c2ccnc3ccccc23)cc1`, the growth is 26.8% in [1]; 4.25% (active) in [2]; 22.4% in test [3]; 51.7% in test [4]; 53% in test [5]; 33% in test [6]. The growth in [7] was 34.4%; in [8] it was 38.3%; in [9], 71.8%; in test [10], -5.02% (active); in [20] it was 22.4%; in test [11], 36.2%. The growth was 50.2% in test [12]; 59.5% in [13]; 47.4% in [14]; 45.7% in test [15]; 62% in test [16]; 51.1% in test [17]. Further, the growth in test [18] was 33.1%.
`Cc1ccc(N2C(=O)C=CC2=O)cc1`: the growth was 114% in test [1]; 96.3% in test [2]; 89.6% in test [3]; 95.4% in test [4]; 102% in test [19]; 97.4% in test [5]. Besides, the growth in test [6] is 91.2%; in test [7], 104%; in test [9] it was 112%; in [11], 93.7%; in test [12], 90%; in [13], 99.5%. The growth in [14] was 68.1%; in [15], 86.1%; in test [17] it was 13.7%.
Consider `Oc1ccc(Cl)cc1Cc1cc(Cl)ccc1O`, for which the growth in test [1] was 13.7%; in test [2], 86.3%; in test [3], 48.3%; in test [4], 41.5%; in [19] it was 34.8%; in test [5], 23.9%. Besides, the growth in test [6] is 9.09% (active); in [8] it was 42.9%; in [9] it was 35.6%; in test [10], 5.31% (active); in [20], 60.9%; in test [11] it was 11.4%. Further, the growth in [12] was 22.9%; in [13], 113%; in test [14] it was 26.1%; in [15] it was 83.5%; in [16], 63.6%; in test [17], 22.7%. Further, the growth in test [18] was 41.3%.
On to `Fc1ccc(NCCS)cc1`, for which the growth in test [1] was 105%; in [2] it was 111%; in [3], 80.4%; in test [4], 107%; in test [19], 97.9%; in test [5] it was 99.1%. For the same compound, the growth in test [7] is 106%; in test [8] it was 91.7%; in [9], 103%; in test [10], 102%; in test [20] it was 101%; in test [11], 97.9%. For the same compound, the growth is 84.7% in test [12]; 106% in test [13]; 105% in [14]; 110% in test [15]; 101% in test [16]; 96.6% in test [17]. Besides, the growth in test [18] was 95.3%.
Take `O=C1/C(=C/c2ccccc2)CCC/C1=C\c1ccccc1`: the growth in [1] was 81.5%; in [2], 30.5%; in test [3], 95.9%; in test [4], 94.6%; in test [5] it was 88.9%; in test [6], 86.7%. Further, the growth in test [7] was 82.6%; in test [8], 28.8%; in test [9], 98.5%; in test [10] it was 99.7%; in [20], 96.1%; in test [11], 93.2%. The growth in test [12] was 88.1%; in test [13] it was 104%; in test [14] it was 95.6%; in [15], 84.3%; in test [16] it was 84.6%; in [17] it was 76.3%. Further, in test [18], the growth is 73%.
Take `CCCCCCC1N=C(N)N=C(N)N1c1cccc(Cl)c1` (centres undefined): the growth was 84.2% in test [1]; 17.9% in test [2]; -0.752% (active) in test [3]; 26.9% in test [4]; 33.6% in [19]; 29.3% in [5]. For the same compound, the growth is 28.3% in test [6]; 40% in test [9]; 82.9% in [10]; 76.8% in test [20]; 26.8% in test [11]; 93.4% in test [12]. Further, the growth in test [14] was 53.9%; in test [15] it was 100%; in [16], 83%; in test [17] it was 28.7%; in [18], 25.4%.
